What all share (assay): PBM binding z-score (relative to random genomic background probes); higher = stronger binding; sequences stand for … in GC…GCGATTGACAGCGTAGAATGAAGG
The subject of assay [1] is FXR:RXRa (NR concentration 270 nM, RXRa partner concentration 90 nM). In short, it runs like this: (§1)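 For binding z-scores, the reference was random background probes on custom Agilent 4×180K protein-binding microarrays. These arrays were incubated 1 h with ligand-free nuclear receptor dimers in PBS pH 7.4, 2% milk, 0.02% Triton X-100, 1 mM DTT, 0.2 mg/mL BSA and 0.4 mg/ml salmon testes DNA. Fluorescence was scanned after antibody detection of each partner (one per run) and regression-normalized.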

The test system of assay [2] is LXRa:RXRa (NR concentration 270 nM, RXRa partner concentration 90 nM). In short, it runs like this:
as §1

In assay [3] the test system is LXRa homodimer (NR concentration 270 nM). In short, it runs like this: as §1
For assay [4], the system named is LXRb:RXRa (NR concentration 270 nM, RXRa partner concentration 90 nM). In short, it runs like this: as §1
Assay [5] relates to LXRb homodimer (NR concentration 270 nM). The essentials: as §1
For assay [6], the system named is PPARa:RXRa (NR concentration 270 nM, RXRa partner concentration 90 nM). The essentials:
as §1

Assay [7] relates to PPARg:RXRa (NR concentration 180 nM, RXRa partner concentration 90 nM). In short, it runs like this: as §1
Assay [8] relates to PPARg:RXRa 270nM:90nM, anti-RXR (NR concentration 270 nM, RXRa partner concentration 90 nM). The essentials:
as §1

The subject of assay [9] is PPARg:RXRa 30nM:10nM, anti-RXR (NR concentration 30 nM, RXRa partner concentration 10 nM). In short, it runs like this:
as §1

For assay [10], the system named is PPARg:RXRa 90nM:30nM, anti-RXR (NR concentration 90 nM, RXRa partner concentration 30 nM). In short, it runs like this: as §1
The test system of assay [11] is PPARg:RXRa DBDmut IVT, anti-RXR (DBD mutation: RXRa K156A/R161A, NR concentration 270 nM, RXRa partner concentration 90 nM). The essentials: as §1
The test system of assay [12] is PPARg:RXRa IVT, anti-PPARg (NR concentration 270 nM, RXRa partner concentration 90 nM). In short, it runs like this:
as §1

The test system of assay [13] is PPARg DBDmut:RXRa IVT, anti-PPARg (DBD mutation: PPARg1 K132A/R137A, NR concentration 270 nM, RXRa partner concentration 90 nM). The essentials: as §1
Assay [14] deals with PPARg DBDmut IVT, anti-PPARg (DBD mutation: PPARg1 K132A/R137A, NR concentration 270 nM). In short, it runs like this: as §1
The test system of assay [15] is PPARg homodimer (NR concentration 180 nM). In short, it runs like this: as §1
The subject of assay [16] is PXR:RXRa (NR concentration 270 nM, RXRa partner concentration 90 nM). In short, it runs like this:
as §1

Assay [17] has as its system PXR homodimer (NR concentration 270 nM). In short, it runs like this:
as §1

The test system of assay [18] is RARa:RXR (NR concentration 270 nM, RXRa partner concentration 90 nM). The essentials:
as §1

Assay [19] deals with RARa homodimer (NR concentration 270 nM). In short, it runs like this:
as §1

In assay [20] the test system is RARb:RXRa (NR concentration 270 nM, RXRa partner concentration 90 nM). In short, it runs like this:
as §1

On to AACTCTAGGTAAAAGTTCAGTGAATCCCGAGGAT, for which the PBM binding z-score in assay [1] was 1.13; in assay [2], 1.42; in [3], 1.21; in assay [4], 0.973; in assay [5] it was 0.00492; in assay [6], 4.2. For the same sequence, the PBM binding z-score in [7] worked out at 7.44; in [8], 7.64; in [9] it was 6.5; in [10], 8.32; in assay [11], 2.73; in assay [12] it was 3.74. Further, the PBM binding z-score in assay [13] is 1.15; in assay [14], 0.487; in assay [15], 1.93; in assay [16] it was 1.83; in [17], 1.06; in [18], 1.75. Further, the PBM binding z-score was 0.344 in assay [19] and 2.42 in assay [20].
As to ATCTCTAGGGAAAAGTTCAGTGAATCCCGAGGAT, the PBM binding z-score is -0.0297 in assay [1]; 0.401 in assay [2]; 0.405 in assay [3]; 0.302 in [4]; 0.328 in assay [5]; 2.67 in assay [6]. For the same sequence, the PBM binding z-score in [7] was 4.59; in [8], 5.66; in [9] it was 3.84; in assay [10] it was 5.64; in assay [11], -0.096; in [12], 1.64. The PBM binding z-score came out at 0.313 in assay [13]; 0.383 in assay [14]; 0.686 in [15]; 1.42 in assay [16]; 0.706 in assay [17]; 0.616 in assay [18]. The PBM binding z-score in assay [19] was 0.196; in [20], 1.77.
Turning to CCTACTGGGCCAAAAAGGTCATTGCTGCCGATAA, the PBM binding z-score worked out at 3.75 in assay [1]; 4.36 in [2]; 3.33 in [3]; 4.21 in assay [4]; 0.236 in [5]; 4.7 in assay [6]. In addition, the PBM binding z-score in [7] came out at 3.04; in [8], 4.09; in assay [9] it was 1.5; in assay [10], 3.64; in assay [11], 4.17; in assay [12] it was 4.29. The PBM binding z-score in [13] is 0.288; in assay [14] it was -0.116; in assay [15], 3.92; in assay [16], 4.87; in assay [17], 3.45; in assay [18], 5.19. The PBM binding z-score in assay [19] was 0.902; in [20], 3.98.
With TCATATGGGTAAAAGGTGAAAGTCGGTGTGGTAA, the PBM binding z-score in [1] was 1.33; in assay [2], 1.38; in assay [3], -0.164; in assay [4], 1.62; in assay [5] it was -0.571; in assay [6], 4.91. Further, the PBM binding z-score is 8.23 in assay [7]; 7.44 in assay [8]; 7.67 in assay [9]; 8.21 in assay [10]; 4.48 in assay [11]; 4.52 in assay [12]. In addition, the PBM binding z-score in [13] is 0.558; in assay [14], 0.338; in [15] it was 1.03; in assay [16] it was 1.61; in [17] it was -0.132; in assay [18], 2.3. In addition, the PBM binding z-score is 0.788 in assay [19] and 1.85 in [20].
As for CCTACTGGGCCAAAAGTCATTGATTCCAATGCTC, the PBM binding z-score is -0.29 in assay [1]; 0.0265 in assay [2]; -0.0792 in assay [3]; 0.111 in [4]; -0.713 in [5]; 3.54 in [6]. The PBM binding z-score in assay [7] stood at 7.06; in assay [8], 7.89; in assay [9], 8.84; in assay [10], 9.3; in assay [11], 4.9; in [12], 4.42. The PBM binding z-score was -0.0689 in assay [13]; -0.159 in assay [14]; 0.216 in [15]; -0.153 in assay [16]; -0.589 in assay [17]; 0.273 in assay [18]. Moreover, the results for the PBM binding z-score in assay [19] and in [20] were 0.25 and 0.447, respectively.
Consider CGTCCAAGGTCAAGGTCAGTCAAAGAGACTCGAA, for which the PBM binding z-score in assay [1] amounted to 7.71; in assay [2], 5.91; in [3], 1.64; in [4], 4.85; in [5], 1.09; in assay [6], 5.93. The PBM binding z-score in assay [7] is 6.39; in [8], 5.98; in [9], 2.6; in [10], 4.69; in [11], 4.13; in assay [12] it was 4.78. In addition, the PBM binding z-score in assay [13] is 1.48; in assay [14], -0.095; in [15] it was 4.54; in [16], 4.99; in assay [17], 1.7; in assay [18] it was 5.42. Besides, the PBM binding z-score in assay [19] was determined as 2.49; in assay [20], 5.83.

Values taken from the supplement of paper PMC6555819.
